In PubChem BioAssay (NCATS) one finds Potency data, which are given here for 36 compounds.

Results filed as inconclusive are left out. Entries that show only a call come without a potency. Active and inactive are the calls of the source. Calls follow the shape of the dose curve; as a rule, active = well fitted inhibition curve with a large enough effect; inconclusive = small, poorly fitted or top-dose-only effect; inactive = flat fitted curve, though single readings scatter.
Potency is read from the fitted curve at half-maximal effect.

Phospholipid hydroperoxide glutathione peroxidase GPX4 (Homo sapiens), sequence (P36969 whole entry, looked up): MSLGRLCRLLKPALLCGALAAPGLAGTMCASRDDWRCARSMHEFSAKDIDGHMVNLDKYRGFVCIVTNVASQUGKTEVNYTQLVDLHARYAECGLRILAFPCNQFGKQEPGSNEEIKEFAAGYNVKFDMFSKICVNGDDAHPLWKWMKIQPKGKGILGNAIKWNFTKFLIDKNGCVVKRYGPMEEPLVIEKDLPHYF

One experiment addresses Phospholipid hydroperoxide glutathione peroxidase GPX4 (Homo sapiens) (UniProt P36969). Put plainly: Primary qHTS Assay for Inhibitors of Recombinant Selenoprotein Glutathione Peroxidase 4 (GPX4) (AID 1845192). Also: nearly all actives have a fitted effect of over 65% in size. Particulars: recombinant GPX4, GR-coupled NADPH fluorescence, 15 min; series mostly up to 50 µM. In outline: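 NADPH consumption followed by fluorescence at 340/450 nm, t=0 and after 15 min at room temperature. Reaction started with cumene hydroperoxide (0.5 mM final) after 30 min compound–GPX4 preincubation; final 200 nM GPX4, 100 nM GR, 1 mM GSH, 0.5 mM NADPH.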
In general terms: qHTS replaces the single test concentration by a dilution series.
In the case of `CCn1c(=O)c(-c2ccc(-c3cncs3)cc2Cl)cc2cnc(Nc3ccc(N4CCN(C)CC4)cc3)nc21`, the Potency entry is “inactive”. For the compound `CC(=O)Nc1cccc(-c2csc(Nc3cc(C)ccn3)n2)c1`, the Potency entry was “inactive”. Turning to `CC1(C)CC[C@]2(C(=O)O)CC[C@]3(C)C(=CCC4[C@@]5(C)C[C@@H](O)[C@H](O)C(CO)(CO)C5CC[C@]43C)C2[C@@H]1O` (stereo not given in full), the Potency entry is “inactive”. With `O=C1C[C@]23C=CCN4CCC5c6cc7c(cc6N1[C@@]5(CC2)C43)OCO7` (stereo not given in full), the Potency entry was “inactive”. The same measure, in the same setting: with `NS(=O)(=O)c1ccc(N2N=C(c3ccccc3)CC2c2ccccc2)cc1` (stereo not given) the figure was 16.1 µM (active); with `C#CCNCc1cc2cc(OCc3ccccc3)ccc2[nH]1`, “inactive”.

For the compound `Nc1nc2c(s1)CCN(Cc1ccc(Cl)cc1)CC2`, the Potency entry is “inactive”. `Cc1nc2ccc(CN(C)c3ccc(C(=O)NC(CCC(=O)O)C(=O)O)s3)cc2c(=O)[nH]1` (stereo not given): the Potency entry was “inactive”. As for `NCC1CCN(c2nccc(-c3ccc4ccccc4c3)n2)CC1`, the Potency entry was “inactive”. Same read-out and setting: with `Cc1cc(C)c2c(c1)C(N(Cc1cc(C(F)(F)F)cc(C(F)(F)F)c1)c1nnn(C)n1)CCCN2CC1CCC(C(=O)O)CC1` (stereo not given) the entry was “inactive”; with `COc1cc(-c2cn(C3CCc4c(F)cccc4N(CC(F)(F)F)C3=O)nn2)ccc1-n1cnc(C)c1` (stereo not given), “inactive”.

With `Cc1cc2occ(CN(C)CCN(C)Cc3cn(-c4cccc(C(F)(F)F)c4)c4ccccc34)c(=O)c2cc1C`, the Potency result was “inactive”. The same measure, in the same setting: with `C=CC(C)(C)C12CC3C(=O)N4C(CC5(C(C)(C)C=C)c6ccccc6NC45)C(=O)N3C1Nc1ccccc12` (stereo not given) the entry was “inactive”; with `CCN(CC)C(=O)C(c1ccccc1)N1CCN(c2ccc(NC(=O)c3ccccc3-c3cccnc3)cc2F)CC1` (stereo not given), “inactive”; with `C=CC(=O)N1CCCC(n2nc(-c3ccc(Oc4ccccc4)cc3)c3c(N)ncnc32)C1` (stereo not given), “inactive”. As to `CCOC(=O)N1c2ccc(C(F)(F)F)cc2C(N(Cc2cc(C(F)(F)F)cc(C(F)(F)F)c2)C(=O)OC)CC1CC` (stereo not given), the Potency result was “inactive”. Take `COc1cc(C(=O)O)ccc1NC(=O)C1NC(CC(C)(C)C)C(C#N)(c2ccc(Cl)cc2F)C1c1cccc(Cl)c1F` (stereo not given): the Potency entry is “inactive”. As for `COc1cc2ncc(-c3ccccc3)nc2cc1OC`, the Potency was 20.2 µM (active). `CN(C)C(=O)Nc1cccc(-c2ccc(N(C)C)cc2)c1`: the Potency entry is “inactive”. As for `c1cc(NC2CCNCC2)nc(-c2cnc3ccccn23)c1`, the Potency was 16.1 µM (active). On to `COc1cc(N(C)CCN(C)C)c(N)cc1Nc1nccc(-c2cn(C)c3ccccc23)n1`, for which the Potency result is “inactive”.

Take `CCC(C(C)O)n1ncn(-c2ccc(N3CCN(c4ccc(OCC5COC(Cn6cncn6)(c6ccc(F)cc6F)C5)cc4)CC3)cc2)c1=O` (stereo not given): the Potency result was “inactive”. Same read-out and setting: with `Nc1nc(Nc2ccc3c(c2)CCC(N2CCCC2)CC3)nn1-c1cc2c(nn1)-c1ccccc1CCC2` (stereo not given) the entry was “inactive”; with `C=C1C(=O)O[C@H]2CC(=C)[C@H]3CC[C@@](C)(O)[C@@H]3CC12` (stereo not given in full), “inactive”. As for `Cn1cc(-c2cnn3c(N)c(Br)c(C4CCCNC4)nc23)cn1` (stereo not given), the Potency result was “inactive”.

For the next experiment, the target named is Luciferin 4-monooxygenase (Photinus pyralis) (UniProt P08659). Put plainly: Primary firefly luciferase (FLuc) qHTS assay for identification of artifact compounds. (AID 1845220). Also: nearly all actives have a fitted effect of over 60% in size. Particulars: purified firefly luciferase, luminescence, 5 min; series mostly up to 54.1 µM. In outline:
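Compounds sat 15 min at room temperature with 10 uM luciferin and 10 uM ATP (pH 7.6 Tris acetate). Firefly luciferase (10 nM final) was then added, and luminescence was read 5 min later. Data normalized to no-enzyme and DMSO controls were Hill-fitted.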
For the compound `CCn1c(=O)c(-c2ccc(-c3cncs3)cc2Cl)cc2cnc(Nc3ccc(N4CCN(C)CC4)cc3)nc21`, the Potency entry is “inactive”. The same measure, in the same setting: with `CC(=O)Nc1cccc(-c2csc(Nc3cc(C)ccn3)n2)c1` the figure was 3.01 µM (active); with `CC1(C)CC[C@]2(C(=O)O)CC[C@]3(C)C(=CCC4[C@@]5(C)C[C@@H](O)[C@H](O)C(CO)(CO)C5CC[C@]43C)C2[C@@H]1O` (stereo not given in full), “inactive”. On the same count and under the same terms, with `O=C1C[C@]23C=CCN4CCC5c6cc7c(cc6N1[C@@]5(CC2)C43)OCO7` (stereo not given in full) the entry was “inactive”; with `CN(C)S(=O)(=O)c1ccc(NC(=S)N2CCC(C(O)(c3ccccc3)c3ccccc3)CC2)cc1`, “inactive”; with `C#CCNCc1cc2cc(OCc3ccccc3)ccc2[nH]1`, “inactive”. In the case of `Nc1nc2c(s1)CCN(Cc1ccc(Cl)cc1)CC2`, the Potency entry is “inactive”.

`Cc1nc2ccc(CN(C)c3ccc(C(=O)NC(CCC(=O)O)C(=O)O)s3)cc2c(=O)[nH]1` (stereo not given): the Potency result is “inactive”.

For `CCCCCc1ccc(/C=C/C(=O)Nc2cc(Cl)ccc2C(=O)O)cc1`, the Potency entry is “inactive”. For the compound `COC(=O)c1ccc2c(c1)[nH]c1ncnc(NCCCN3CCCCC3)c12`, the Potency result is “inactive”. Consider `CC(=O)Nc1nc(C)c(-c2nc(N3CCCC(O)C3)no2)s1` (stereo not given), for which the Potency result is “inactive”. Consider `C[C@@H](c1ccc2nccn2c1)n1nnc2ncc(-c3cnn(C)c3)nc21`, for which the Potency entry is “inactive”.

Consider `Cc1cc(C)c2c(c1)C(N(Cc1cc(C(F)(F)F)cc(C(F)(F)F)c1)c1nnn(C)n1)CCCN2CC1CCC(C(=O)O)CC1` (stereo not given), for which the Potency entry is “inactive”. On to `COc1cc(-c2cn(C3CCc4c(F)cccc4N(CC(F)(F)F)C3=O)nn2)ccc1-n1cnc(C)c1` (stereo not given), for which the Potency result was “inactive”. On to `Cc1cc2occ(CN(C)CCN(C)Cc3cn(-c4cccc(C(F)(F)F)c4)c4ccccc34)c(=O)c2cc1C`, for which the Potency entry was “inactive”.

Consider `C=CC(C)(C)C12CC3C(=O)N4C(CC5(C(C)(C)C=C)c6ccccc6NC45)C(=O)N3C1Nc1ccccc12` (stereo not given), for which the Potency entry is “inactive”.

On to `Cc1[nH]c(/C=C2\C(=O)Nc3cc(-c4ccccc4)ccc32)c(C)c1CCC(=O)O`, for which the Potency was 6.01 µM (active). Consider `CCN(CC)C(=O)C(c1ccccc1)N1CCN(c2ccc(NC(=O)c3ccccc3-c3cccnc3)cc2F)CC1` (stereo not given), for which the Potency entry is “inactive”. With `COc1cc2nc(N3CCN(C(=O)COc4c(OC)cccc4C(C)C)CC3)nc(N)c2cc1OC`, the Potency entry is “inactive”. Consider `C=CC(=O)N1CCCC(n2nc(-c3ccc(Oc4ccccc4)cc3)c3c(N)ncnc32)C1` (stereo not given), for which the Potency entry was “inactive”. Still for that read-out and setting: with `CCOC(=O)N1c2ccc(C(F)(F)F)cc2C(N(Cc2cc(C(F)(F)F)cc(C(F)(F)F)c2)C(=O)OC)CC1CC` (stereo not given) the entry was “inactive”; with `c1cc(NC2CCNCC2)nc(-c2cnc3ccccn23)c1`, “inactive”; with `Cc1nc2cc(C(=O)NCc3ccccn3)nn2c(C)c1Cc1cccc(Cl)c1`, “inactive”. Still for that read-out and setting: with `COc1cc(N(C)CCN(C)C)c(N)cc1Nc1nccc(-c2cn(C)c3ccccc23)n1` the entry was “inactive”; with `Cc1cc(N2CCOCC2)ccc1Nc1nc(NC2CCCCC2)c2[nH]cnc2n1`, “inactive”; with `Cc1cc(-c2nc3cc(F)ccc3s2)ccc1NC(=O)[C@@H](N)CCCCN`, 1.9 µM (active). As to `COc1ccnc(CS(=O)c2nc3cc(OC(F)F)ccc3[nH]2)c1OC` (stereo not given), the Potency entry was “inactive”. Take `CCC(C(C)O)n1ncn(-c2ccc(N3CCN(c4ccc(OCC5COC(Cn6cncn6)(c6ccc(F)cc6F)C5)cc4)CC3)cc2)c1=O` (stereo not given): the Potency result was “inactive”. The same measure, in the same setting: with `Nc1nc(Nc2ccc3c(c2)CCC(N2CCCC2)CC3)nn1-c1cc2c(nn1)-c1ccccc1CCC2` (stereo not given) the entry was “inactive”; with `Cn1cc(-c2cnn3c(N)c(Br)c(C4CCCNC4)nc23)cn1` (stereo not given), “inactive”.
